The whole screen tested about 410,000 compounds, of which about 18,000 (4.4%) were called active. Inconclusive results (about 7%) are left out. The sample holds actives, similar compounds and a random draw of the others, so the mix is not that of the screen. Rule as the data show it: active = activity change below about -60%; inconclusive = no clear call, values can overlap the other calls; inactive = above about -39%.
Experiment: qHTS Assay for inhibitors of the human cytomegalovirus (HCMV)
Conditions: HFF cells, HCMV-luciferase reporter, 72 h; at 57.5 µM; active compounds read low
Method in brief: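 Compounds were evaluated in HFFs infected with an HCMV luciferase reporter virus (MOI 1 PFU/cell). Luciferase in lysates collected 72 h post infection served as the replication measure.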
For `CCOC(=O)Cc1ccc(NC(=O)Nc2c[nH]c(=O)[nH]c2=O)cc1`, the activity change, negative = inhibition was 8.88% (inactive).
For `CCOC(=O)N1CCN(C(=O)C2CCN(S(=O)(=O)c3cc(Cl)ccc3OCC)CC2)CC1`, the activity change, negative = inhibition was -87% (active).
In the case of `COc1ccc(OC)c(NC(=O)Cn2c(=O)n(Cc3ccccc3)c(=O)c3ccccc32)c1`, the activity change, negative = inhibition is reported as -3.04% (inactive).
With `COc1cc(-c2noc(C3CCCN(S(=O)(=O)c4cccc(Cl)c4)C3)n2)cc(OC)c1OC` (configuration not stated) the activity change, negative = inhibition was 41.5% (inactive).
For `COc1ccc(CCn2c(O)c(C=NCCCn3ccnc3)c(=O)[nH]c2=O)cc1OC`, the activity change, negative = inhibition was -107% (active).
With `Cc1cccc2c(=O)cc(CSc3ccccc3NC(=O)C(C)C)[nH]c12` the activity change, negative = inhibition was 45.6% (inactive).
In the case of `CC(=O)c1cc(C#N)c(N2CC(C)OC(C)C2)nc1C` (configuration not stated), the activity change, negative = inhibition is reported as -16.2% (inactive).
In the case of `Cc1cccc(C(=O)Nc2ccc(S(=O)(=O)N3CCCCC3c3cccnc3)cc2)c1` (configuration not stated), the activity change, negative = inhibition is reported as -34.9% (inactive).
In the case of `CSc1ncnc2c1ncn2CCCNCC1CCCCC1`, the activity change, negative = inhibition is reported as 8.49% (inactive).
In the case of `O=c1c2ccccc2nc(/C=C/c2ccco2)n1-c1ccccc1O`, the activity change, negative = inhibition is reported as -24% (inactive).
In the case of `CCOC(=O)[C@]12CCCC=C1N(CCC1=CCCCC1)C(=O)[C@H](CC(=O)NCCCCc1ccccc1)C2`, the activity change, negative = inhibition is reported as -18.4% (inactive).
In the case of `CC(C)=CCc1ccc(O)c(=O)cc1C(C)C`, the activity change, negative = inhibition is reported as -101% (active).
For `Cc1ccc2c(O)c(Cc3ccccc3)c(=O)[nH]c2n1`, the activity change, negative = inhibition was 22% (inactive).
With `COc1ccc(-c2nc(CS(=O)(=O)CC(=O)NCc3cccc(Br)c3)c(C)o2)cc1` the activity change, negative = inhibition was 5.73% (inactive).
With `COc1ccccc1NC(=O)C(=O)c1cc(C)n(-c2ccccc2F)c1C` the activity change, negative = inhibition was -34.6% (inactive).
For `CCc1nnc(NC(=O)C2CCCN2S(=O)(=O)c2ccccc2)s1` (configuration not stated), the activity change, negative = inhibition was -60.4% (active).
In the case of `Cc1ccc2c(c1)C(O)(CC(=O)c1cccc(-n3cccc3)c1)C(=O)N2` (configuration not stated), the activity change, negative = inhibition is reported as -9.59% (inactive).
For `Cc1ccc(S(=O)(=O)Nc2ccccc2CNc2c(C)n(C)n(-c3ccccc3)c2=O)cc1`, the activity change, negative = inhibition was -7.12% (inactive).
In the case of `COc1ccc(OC)c2sc(N3CCN(C(=O)C4COc5ccccc5O4)CC3)nc12` (configuration not stated), the activity change, negative = inhibition is reported as -1.41% (inactive).
With `O=C(OCc1ccccc1)c1ccc(O)cc1` the activity change, negative = inhibition was 17.9% (inactive).
For `N#Cc1ccc(-c2cccs2)nc1SCc1ccc(Br)cc1`, the activity change, negative = inhibition was 5.81% (inactive).
With `COc1ccc(NC(=O)C2CCCN(S(=O)(=O)c3cccc4nonc34)C2)cc1Cl` (configuration not stated) the activity change, negative = inhibition was -11.9% (inactive).
For `C=CCC1(C#N)C(=S)NC(C)=C(C(=O)OCC)C1c1ccccc1` (configuration not stated), the activity change, negative = inhibition was 21.2% (inactive).

— PubChem BioAssay AID1259415 (National Center for Advancing Translational Sciences (NCATS), 2018)
% is scaled to controls: 0 for no effect and ±100 for the full control effect.
